13 molecules from PubChem BioAssay (NCI) can be followed below.

Common to all, as to test: NCI-60 one-dose screen, 48 h (100 = growth as untreated, 0 = no growth, -100 = all killed)
What all share (conditions): 10 µM

For assay [1], the system named is DU-145 prostate.
Assay [2] concerns K-562 leukemia.
In assay [3] the test system is MALME-3M melanoma.
The subject of assay [4] is MDA-MB-231 breast.
Assay [5] deals with RXF 393 renal.
The subject of assay [6] is SF-268 CNS.
Assay [7] deals with SF-295 CNS.
The subject of assay [8] is SF-539 CNS.
The test system of assay [9] is UACC-257 melanoma.
For assay [10], the system named is M14 melanoma.

Compounds without any hit were thinned out: in the full panel of roughly 83,000, 20% have a hit.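 Values shown are percent growth following 48 h exposure of cells in 96-well plates to a single concentration of compound; below 10 was considered active.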 A number with no mark means an inactive call. Calls of active or inactive are those of the source.

Regarding `COc1ccc(-c2nn(-c3cccc(Cl)c3)cc2-c2cc(-c3ccccc3)[nH]c(=O)c2C#N)cc1`, the growth in assay [1] was 47.1%; in [2] it was 44.9%; in [3] it was 24.7%; in assay [4], -8.6% (active); in [5] it was -25.6% (active); in assay [6], 34.8%. Besides, the growth was -36% (active) in [7], -45.9% (active) in assay [8], 75.5% in [9] and 32.5% in assay [10].
For `O=C(Nc1ccc(F)cc1)c1cc2ccccc2cc1O`, the growth in assay [1] was 85.7%; in assay [2], 45.6%; in [3], 72%; in [4], 66.7%; in [5], 94.6%; in assay [6] it was 87.3%. In addition, the growth was 90.7% in assay [7], 84% in assay [8], 58.1% in assay [9] and 88.4% in assay [10].
On to `Cc1cccc(N=Cc2ccccc2O)c1C`, for which the growth in assay [1] was 126%; in assay [2], 98.3%; in assay [3] it was 91.7%; in [4] it was 102%; in assay [5], 110%; in assay [6], 116%. Also, the growth is 106% in [7], 102% in [8], 94.6% in assay [9] and 105% in assay [10].
Turning to `NS(=O)(=O)c1ccc(Br)cc1`, the growth was 114% in assay [1]; 109% in assay [2]; 103% in [3]; 99.3% in assay [4]; 113% in [5]; 98.3% in assay [6]. Besides, the growth is 88.3% in [7], 96.3% in [8], 88.2% in [9] and 86.3% in assay [10].
For the molecule `C=CCn1c(SCC(=O)Nc2ccc(C(=O)/C=C/c3ccc(Cl)cc3)cc2)nnc1-c1cc(-c2ccccc2)nc2ccccc12`, the growth in assay [1] is 95.6%; in assay [2], 27.6%; in assay [3], 87.1%; in assay [4], 58.3%; in assay [5], 63.9%; in assay [6], 76%. Besides, the growth in [7] is 102%; in assay [8], 69.8%; in assay [9] it was 93.4%; in assay [10], 76.3%.
`COc1ccc(/C(=N\N)C(=O)c2ccccc2)cc1` (tested in a mixture with another compound): the growth in assay [1] is 108%; in assay [2], 101%; in [3], 106%; in assay [4], 102%; in assay [5] it was 96.9%; in [6], 96.2%. Besides, the growth in [7] is 89%; in [8], 114%; in [9], 90.8%; in assay [10], 124%.
With `COc1cc(C(=O)n2nc(-c3cc(OC)c(OC)c(OC)c3)nc2N)cc(OC)c1OC`, the growth in [1] was 101%; in assay [2], 77.8%; in assay [3] it was 103%; in assay [4], 108%; in assay [5], 114%; in assay [6], 93.4%. For the same molecule, the growth is 92.7% in assay [7], 96.6% in assay [8], 101% in assay [9] and 89.9% in assay [10].
For `CS(=O)(=O)c1nccc(-c2c(-c3ccc(OCCc4ccccc4)cc3)nc3sccn23)n1`, the growth in [1] is 94%; in assay [2], 100%; in assay [3] it was 103%; in assay [4], 85.2%; in assay [5], 92.5%; in assay [6], 104%. Besides, the growth was 108% in assay [7], 85.5% in [8], 103% in assay [9] and 94.6% in [10].
Take `CC[C@@H](C(=O)[C@@H](C)[C@@H](O)[C@H](C)[C@@H]1O[C@@H]([C@@H](CC)C(=O)O)CC[C@@H]1C)C1O[C@]2(C=CC(=O)[C@]3(CC[C@@](C)([C@H]4CC[C@](O)(CC)[C@H](C)O4)O3)O2)[C@H](C)C[C@@H]1C` (stereo not given in full): the growth in assay [1] was 48%; in [2], 13.8%; in assay [3], -64.8% (active); in assay [4], 30.3%; in assay [5], 25.8%; in [6], 50.6%. Moreover, the growth in [7] was 4.02% (active); in [8], 16.2%; in [9] it was 42.9%; in assay [10], 9.56% (active).
Take `O=C(CSc1nccc(Nc2cccc3ccccc23)n1)c1ccc(Cl)cc1`: the growth was 116% in [1]; 84.3% in assay [2]; 101% in [3]; 79.1% in assay [4]; 106% in assay [5]; 95% in [6]. For the same molecule, the growth in assay [7] is 95%; in assay [8], 94.5%; in assay [9], 109%; in assay [10] it was 85.8%.
In the case of `COc1cc(/C=C/c2cc(/C=C/c3ccc(O)c(OC)c3)nc(N)n2)ccc1O`, the growth in [1] is 13%; in [2], 5.49% (active); in assay [3] it was -28.9% (active); in [4] it was 3.39% (active); in [5], -63.9% (active); in assay [6], 3.56% (active). Further, the growth in [7] is -5.25% (active); in assay [8] it was 11.9%; in [9] it was -1.9% (active); in [10], -26.1% (active).
Take `COc1ccc(-c2cc(-c3ccccc3)nc(SCCCCCCC(=O)NO)n2)cc1`: the growth in [1] is 60%; in assay [2] it was 26.7%; in assay [3], 20.3%; in assay [4], 68.9%; in [5], 22.1%; in [6], 97.4%. For the same molecule, the growth in assay [7] is 67.4%; in assay [8] it was 73.2%; in [9] it was 49.5%; in assay [10], 48.2%.
In the case of `CCCCC/C=C/C/C=C/CCCCCCCC1=NC(C)(C)CN1C(C)C`, the growth in assay [1] was 63.1%; in assay [2], -30.9% (active); in assay [3], 56.3%; in assay [4] it was 36.6%; in assay [5], 25.1%; in [6], 55.6%. The growth in assay [7] was 31.2%; in assay [8] it was 65.7%; in assay [9] it was 25.7%; in assay [10] it was 28.5%.
